{"source": "ChEMBL document CHEMBL3988442", "about": "“University of Dundee, Small-Polar-MMV Screening Library” (2021)", "note": "In all, about 48,000 compounds went through this assay and about 13,000 (27%) showed an effect of 50% or more. The list shows a part of the results."}
{"system": "Wolbachia pipientis", "test": "Anti-Wolbachia Cell-Based Screen", "format": "functional", "set-up": "scale not given: in the data most compounds retested in dose-response had high values", "conditions": "5 µM", "units": {"Percent Effect": "%"}}
{"smiles": "COc1cccc(CNc2c(C)nn(C(C)C)c2C)c1.Cl", "Percent Effect": -5.673}
{"smiles": "CC(=O)N1CCO[C@@H]2CN(C(=O)c3ccccc3)CC[C@@H]2C1", "Percent Effect": -4.476}
{"smiles": "CC(C)Oc1cccc(CC(=O)NC2CCN(CC(N)=O)CC2)c1", "Percent Effect": -2.756}
{"smiles": "Cc1cc(C(=O)N2CCCC3(CN(C)C(=O)O3)C2)c2ccc(F)cc2n1", "note": "(stereo not given)", "Percent Effect": -8.064}
{"smiles": "Cc1ccc(-c2nc(CNCC3CN(C)CCO3)co2)cc1", "note": "(stereo not given)", "Percent Effect": 108.3}
{"smiles": "O=C1CC2(CCN(Cc3ccoc3)CC2)CN1Cc1cc(F)cc(F)c1", "Percent Effect": 87.88}
{"smiles": "CCc1ccc2nc(NCCOCCO)cc(C)c2c1", "Percent Effect": 107.5}
{"smiles": "CC(C)Cn1cncc1CNC1CCSCC1", "Percent Effect": 2.151}
{"smiles": "COC(=O)CN1N=C(C(=O)N2CCCC2)S(=O)(=O)c2ccccc21", "Percent Effect": 18.69}
{"smiles": "NCc1cccc(-c2cccnc2C(=O)NCCN2CCOCC2)c1", "Percent Effect": 178.8}
{"smiles": "CCN1CCc2[nH]cnc2C12CCN(c1ncc(C(=O)O)cc1Cl)CC2", "Percent Effect": 3.404}
{"smiles": "C[C@@H]1CN(C(=O)C2(Cn3cccn3)CC2)CC[C@@]1(O)C1CCOCC1", "Percent Effect": 103.7}
{"smiles": "CC[C@@H]1N(Cc2nccs2)CCC[C@]12CCC(=O)N2C.O=C(O)C(F)(F)F", "Percent Effect": 109.2}
{"smiles": "Cc1cccc(C(=O)N(CC(=O)O)CC(C)C)c1", "Percent Effect": 94.29}
{"smiles": "Cc1ccoc1-c1nnc(CNCCn2cccn2)o1", "Percent Effect": -4.902}
{"smiles": "Cc1cnc(C(=O)N2CCC3(CC2)CC(c2ccccc2)C(=O)N3)cn1", "note": "(stereo not given)", "Percent Effect": -6.858}
{"smiles": "Cc1noc(C)c1CNC(=O)N1Cc2ccccc2N(C)CC1C", "note": "(stereo not given)", "Percent Effect": 7.877}
{"smiles": "O=C(Cc1cccc(F)c1)NCCNCc1cccc(O)c1", "Percent Effect": -5.303}
{"smiles": "CN(C)Cc1ccc(C2CCCCN2C(=O)c2cccc(CO)n2)cc1", "note": "(stereo not given)", "Percent Effect": 7.792}
{"smiles": "CCOc1ccc(Cl)c(C(=O)NCc2ccc(C(=O)NC)cc2)n1", "Percent Effect": -13.09}
{"smiles": "Cc1cccc(C)c1OC1CN(Cc2cnn(C)c2)C1", "Percent Effect": -10.44}
{"smiles": "Cc1cc(C)c2nc(CN3C[C@H](CCO)[C@@H](N)C3)cc(O)c2c1", "Percent Effect": -3.113}
{"smiles": "CC[C@@H](C)[C@@H](N)C(=O)Nc1cccc(-c2cnc(NCCO)nc2)c1", "Percent Effect": 122.5}
{"smiles": "Cc1ccc(C(=O)N2CCCC(Nc3ccc(F)cc3)C2)cc1", "note": "(stereo not given)", "Percent Effect": -37.46}
{"smiles": "Cc1ncccc1C(=O)Nc1cccc2c1C(=O)NC2", "Percent Effect": -1.694}
{"smiles": "Cc1cnn(CCNC(C)c2nnc(-c3ccccc3)o2)c1", "note": "(stereo not given)", "Percent Effect": -3.26}
{"smiles": "CCOc1ncccc1C(=O)N1CC=C(c2ccc(O)cc2)CC1", "Percent Effect": 32.78}
{"smiles": "Cc1nn(C)c(N2CCOCC2)c1CNCc1ccc(Cl)s1", "Percent Effect": 2.748}
{"smiles": "CCOc1c(OC)cc(/C=C/c2ncc(C(=O)NC)s2)cc1OC", "Percent Effect": -0.7468}
{"smiles": "Cc1ccccc1CSc1ncccc1C(=O)N(C)C", "Percent Effect": 111}
{"smiles": "OC(CN1CCCc2cc(OC(F)F)ccc21)Cn1cccn1", "note": "(stereo not given)", "Percent Effect": -16.69}
{"smiles": "Cc1noc(C)c1CCC(=O)N1CCOCC1CCc1cnccn1", "note": "(stereo not given)", "Percent Effect": 115.4}
{"smiles": "O=C(NC[C@H]1OC[C@@H]2CN(Cc3ccco3)CC[C@@H]21)c1cccnc1.O=C(O)C(F)(F)F.O=C(O)C(F)(F)F", "Percent Effect": 98.92}
{"smiles": "CCC(Nc1nccc(C2CCCC2)n1)c1ccccn1", "note": "(stereo not given)", "Percent Effect": 15.43}
{"smiles": "CCOC(=O)Cn1ccc2cc(NC(=O)N3CCSCC3)ccc21", "Percent Effect": -0.3314}
{"smiles": "CC(C)NC(=O)CS(=O)(=O)c1cc2c(cc1Cl)OCCO2", "Percent Effect": -3.378}
{"smiles": "CCc1ccc(CN2CCN(C(=O)C(C)C)[C@@H]3CS(=O)(=O)C[C@@H]32)cc1", "Percent Effect": -2.722}
{"smiles": "Fc1cccc(CCN(c2ccc3nnnn3n2)C2CC2)c1", "Percent Effect": -14.94}
{"smiles": "CCc1nccn1C1CCCN(C(=O)c2ccnc(C)n2)C1", "note": "(stereo not given)", "Percent Effect": 1.971}
{"smiles": "Cn1cc(N2C(=O)CC[C@@H]3[C@H]2CCN3Cc2nccs2)cn1.O=C(O)C(F)(F)F", "Percent Effect": 92.26}
{"smiles": "CNC(=O)CSc1nc2c(cnn2Cc2ccc(F)cc2)c(=O)[nH]1", "Percent Effect": -13.84}
{"smiles": "NCCc1nc(N(Cc2nccs2)C2CC2)c2ccccc2n1", "Percent Effect": 3.563}
{"smiles": "Cc1nn(C)cc1CN1C[C@@H]2CC[C@H](C1)N(Cc1c(C)noc1C)C2=O", "Percent Effect": -0.3171}
{"smiles": "CSc1ccc(-c2nc(CN3CCC(CN)C3)c(C)o2)cc1", "note": "(stereo not given)", "Percent Effect": -1.027}
{"smiles": "COCC(=O)N1CCC(c2cc(N(C)C)cc(C)n2)CC1", "Percent Effect": 144.6}
{"smiles": "O=C1C(N2CCN(c3ccccc3Cl)CC2)CCN1C1CCOCC1", "note": "(stereo not given)", "Percent Effect": -17.41}
{"smiles": "O=C(Cc1ccccn1)N1CCC2(CC1)CN(c1ccccn1)CCO2", "Percent Effect": 1.035}
{"smiles": "Cc1ccc(C(=O)Nc2ccc(OC3CCN(C)CC3)cc2)c(C)c1", "Percent Effect": 4.12}
{"smiles": "COc1ccc(NC(=O)N2CCCCCC2c2ccncc2)cn1", "note": "(stereo not given)", "Percent Effect": -7.407}
{"smiles": "CC(C)c1nccn1-c1nccnc1C1CCCN1Cc1ccccc1", "note": "(stereo not given)", "Percent Effect": 124.1}
{"smiles": "CC(C)OC(=O)N1CCC(Nc2ncc(Br)cn2)CC1", "Percent Effect": -1.588}
{"smiles": "CO[C@@H]1CC[C@H]2[C@H]1OCCN2C(=O)c1ccc(C)o1", "Percent Effect": -15.27}
{"smiles": "Cn1cccc1CN1CCC2(CC1)CC(Oc1cccnc1)C2.O=C(O)C(F)(F)F.O=C(O)C(F)(F)F", "Percent Effect": 9.854}
{"smiles": "CCS(=O)(=O)N1C[C@@H]2CN(Cc3cnn(C)c3)CCO[C@@H]2C1.O=C(O)C(F)(F)F", "Percent Effect": 4.441}
{"smiles": "CN1CCN(C)c2cc(NC(=O)c3cc[nH]n3)ccc2C1", "Percent Effect": 95.27}
{"smiles": "Fc1ccc(OCC2CCCO2)c(NCc2cn3cccnc3n2)c1", "note": "(stereo not given)", "Percent Effect": -2.31}
{"smiles": "Cc1nc2c(c(=O)n1C)CN(C(=O)C1CCN(C(=O)C3CCC3)CC1)C2", "Percent Effect": -3.258}
{"smiles": "CN(CC1CCCCO1)c1nncc(-c2cccc(F)c2)n1", "note": "(stereo not given)", "Percent Effect": -2.947}
{"smiles": "CCCN1CCC(C(=O)NCCN(CC)c2ccccc2C)CC1", "Percent Effect": 6.668}
{"smiles": "CC(C)COc1cncc(N2CCCC(CC(N)=O)C2)n1", "note": "(stereo not given)", "Percent Effect": 119.8}
{"smiles": "CCN(CC)CC1CN(Cc2nccs2)Cc2nccn2C1.O=C(O)C(F)(F)F.O=C(O)C(F)(F)F", "note": "(stereo not given)", "Percent Effect": -6.3}
{"smiles": "Cc1nn(C)cc1C(=O)N1CCCn2nc(CN3CC[C@H](F)C3)cc2C1", "Percent Effect": 10.52}
{"smiles": "Cc1nc(C2CCCN(C(=O)c3cnc(C)s3)C2)no1", "note": "(stereo not given)", "Percent Effect": -5.153}
{"smiles": "COc1c(C(=O)N2CCC(COCc3ccccc3)C2)c(C)nn1C", "note": "(stereo not given)", "Percent Effect": -0.4444}
{"smiles": "CNC(=O)N1CCC2(CC1)CN(C)c1ccc(F)cc12", "Percent Effect": -1.265}
{"smiles": "CC(C)N(C(=O)Cn1c(-c2ccco2)cc2cccnc21)C(C)C.Cl", "Percent Effect": 129.4}
{"smiles": "COc1ccc(C(C)NCc2c[nH]nc2C)cc1Br.Cl", "note": "(stereo not given)", "Percent Effect": 2.435}
{"smiles": "CCOc1ccccc1-n1c(C2CC2)n[nH]c1=O", "Percent Effect": 101.4}
{"smiles": "COc1cccc(CNCc2c(C(C)C)nn(C)c2N(C)C)c1OC", "Percent Effect": -9.439}
{"smiles": "Cc1nc(-c2cccc(C(=O)O)c2)c[nH]1", "Percent Effect": 12.51}
{"smiles": "CN(C)S(=O)(=O)NCCn1nc(-c2ccccc2)n(C)c1=O", "Percent Effect": -0.1642}
{"smiles": "CC(c1nccs1)N(C)C(=O)c1cc(CN(C)Cc2ccccc2)on1", "note": "(stereo not given)", "Percent Effect": -3.289}
{"smiles": "CCc1nc(CN2CCCN(C(=O)CCc3ccco3)CC2)cs1", "Percent Effect": -5.985}
{"smiles": "Cn1cc(CN(C(=O)c2ccc3ncsc3c2)C2CC2)cn1", "Percent Effect": 77}
{"smiles": "CC(c1cccc(-c2ncccc2F)c1)N(C)C", "note": "(stereo not given)", "Percent Effect": 118.4}
{"smiles": "O=C(O)[C@@H]1CN(CCOCCO)C[C@H]1c1ccccc1", "Percent Effect": -10.46}
{"smiles": "COCc1cncc2c1CCN(C(=O)c1ccoc1C)C2", "Percent Effect": -16.93}
{"smiles": "CC1CCN(C(=O)NCC(=O)N(C)CC(F)(F)F)C1", "note": "(stereo not given)", "Percent Effect": 103.3}
{"smiles": "O=C(N[C@@H]1CCNC[C@H]1O)c1ccc(O)c(Cl)c1", "Percent Effect": 22.9}
{"smiles": "CC(=O)NC[C@]1(O)CCN(C(=O)c2ccc(F)c(Cl)c2)C[C@H]1O", "Percent Effect": 117.5}
{"smiles": "CCNC(=O)CCC(=O)Nc1nc(C)c(Cc2ccc(F)cc2)s1", "Percent Effect": -19.82}
{"smiles": "COc1ccc(Cl)cc1-n1cnc(CCNC(C)=O)c1", "Percent Effect": -30.19}
{"smiles": "Cn1cc(CN2CCc3ccc(=O)n(Cc4ccncc4)c3CC2)cn1.O=C(O)C(F)(F)F.O=C(O)C(F)(F)F", "Percent Effect": 104.6}
{"smiles": "NC(=O)c1ccc(CNC(=O)NCc2cc[nH]n2)cc1", "Percent Effect": 0.637}
{"smiles": "COCCCN1CC2(CCN(Cc3ncc[nH]3)CC2)CC1=O", "Percent Effect": 10.5}
{"smiles": "NC(=O)C1CCN(C(=O)c2ccc(Cn3cc(Br)cn3)cc2)CC1", "Percent Effect": -10.39}
{"smiles": "COCCC(=O)N1C[C@H]2CC[C@@H]1CN(C1Cc3ccccc3C1)C2", "Percent Effect": 12.41}
{"smiles": "CC(C)C[C@H](Nc1nc(C2CCCC2)nc2c1cnn2C)C(N)=O", "Percent Effect": 1.529}
{"smiles": "Cn1ccnc1C1CCN(CCN2CCOCC2)CC1", "Percent Effect": -3.118}
{"smiles": "Cn1c2c(ccc1=O)CC(NC(=O)Cc1ccsc1)CC2", "note": "(stereo not given)", "Percent Effect": -9.793}
{"smiles": "CCOc1ccccc1CN(CC)Cc1ccc(S(C)(=O)=O)cc1", "Percent Effect": 14.95}
{"smiles": "CC(C)N1CC(C(=O)NCc2ccc(S(=O)(=O)N(C)C)cc2)CC1=O", "note": "(stereo not given)", "Percent Effect": 136.1}
{"smiles": "CS(=O)(=O)c1cc(Cl)cnc1C1CCN(C(=O)C2CCCO2)CC1", "note": "(stereo not given)", "Percent Effect": 120.4}
{"smiles": "O=C(O)CCc1cn(C2CCN(c3ncccc3Cl)CC2)nn1", "Percent Effect": -1.723}
{"smiles": "O=C(CCn1cccn1)N1CCC(C2CCN(c3ncccn3)CC2)C1", "note": "(stereo not given)", "Percent Effect": 0.2616}
{"smiles": "Cc1ccc(N2CCC(NC(C)c3cccs3)CC2)nc1", "note": "(stereo not given)", "Percent Effect": -4.773}
{"smiles": "Cc1ccc(CN2CCc3[nH]nc(C(=O)N4CCNC(=O)C4)c3C2)s1.O=C(O)C(F)(F)F", "Percent Effect": -6.156}
{"smiles": "Cc1nccn1-c1cc(CNC(=O)C2CCC(=O)NC2)ccn1", "note": "(stereo not given)", "Percent Effect": -12.56}
{"smiles": "CCCn1cc(C(=O)N[C@H]2CC[C@H](n3cnnc3)CC2)c(C)n1", "Percent Effect": -5.85}
{"smiles": "O=C(CCCn1cncn1)N1CCCC1c1nc(-c2ccccc2)no1", "note": "(stereo not given)", "Percent Effect": 16.9}
{"smiles": "Cc1c(C(=O)N2CCC(c3nc(C)n4ccsc34)CC2)cnn1C", "Percent Effect": 112.4}
{"smiles": "CN(C)C(=O)c1n[nH]c2c1CCN(Cc1nccs1)C2", "Percent Effect": 9.734}
{"smiles": "Cc1ccc(CNCc2nnc3n2CC(C(F)(F)F)CC3)cc1", "note": "(stereo not given)", "Percent Effect": -7.096}
{"smiles": "CN(C)C(=O)COCc1cncc2c1CCN(Cc1ccccn1)C2.O=C(O)C(F)(F)F.O=C(O)C(F)(F)F", "Percent Effect": 86.2}
{"smiles": "Cc1csc(C2(NCc3nc(-c4ccco4)no3)CCCC2)n1", "Percent Effect": -16}
